Reference: PubChem BioAssay (NCATS)
Inconclusive results are not listed. The source made the active and inactive calls. Calls come from the whole dose curve; as a rule, active = well fitted inhibition curve with a large enough effect; inconclusive = small, poorly fitted or top-dose-only effect; inactive = flat fitted curve, though single readings scatter.

Tests used:
Test in all cases: qHTS profiling for inhibitors of Plasmodium falciparum proliferation (AID 504749); note: nearly all actives have a fitted effect of over 60% in size
ATS95 = conditions: P. falciparum in erythrocytes, SYBR Green DNA, 72 h; series mostly up to 28.7 µM
Outline: (§1)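 Infected RBCs, 0.3% parasitemia/2.5% Hct final; cpd 72 h, 37 C, 5% CO2; lysis buffer with saponin/triton/SYBR Green I, o/n RT dark; FI 485/535; norm. to artemisinin (0.29 uM) and DMSO.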

C2A = conditions: P. falciparum in erythrocytes, SYBR Green DNA, 72 h; series mostly up to 28.7 µM
Outline: as §1

CP211 = conditions: P. falciparum in erythrocytes, SYBR Green DNA, 72 h; series mostly up to 28.7 µM
Outline: as §1

CP215 = conditions: P. falciparum in erythrocytes, SYBR Green DNA, 72 h; series mostly up to 28.7 µM
Outline: as §1

CP217 = conditions: P. falciparum in erythrocytes, SYBR Green DNA, 72 h; series mostly up to 28.7 µM
Outline: as §1

CP250 = conditions: P. falciparum in erythrocytes, SYBR Green DNA, 72 h; series mostly up to 12.8 µM
Outline: as §1

CP252 = conditions: P. falciparum in erythrocytes, SYBR Green DNA, 72 h; series mostly up to 12.8 µM
Outline: as §1

CP256 = conditions: P. falciparum in erythrocytes, SYBR Green DNA, 72 h; series mostly up to 28.7 µM
Outline: as §1

CP269 = conditions: P. falciparum in erythrocytes, SYBR Green DNA, 72 h; series mostly up to 28.7 µM
Outline: as §1

CP325 = conditions: P. falciparum in erythrocytes, SYBR Green DNA, 72 h; series mostly up to 28.7 µM
Outline: as §1

CP329 = conditions: P. falciparum in erythrocytes, SYBR Green DNA, 72 h; series mostly up to 28.7 µM
Outline: as §1

DIV17 = conditions: P. falciparum in erythrocytes, SYBR Green DNA, 72 h; series mostly up to 28.7 µM
Outline: as §1

ECU = conditions: P. falciparum in erythrocytes, SYBR Green DNA, 72 h; series mostly up to 28.7 µM
Outline: as §1

FAB9 = conditions: P. falciparum in erythrocytes, SYBR Green DNA, 72 h; series mostly up to 28.7 µM
Outline: as §1

N140 = conditions: P. falciparum in erythrocytes, SYBR Green DNA, 72 h; series mostly up to 28.7 µM
Outline: as §1

P93_24 = conditions: P. falciparum in erythrocytes, SYBR Green DNA, 72 h; series mostly up to 28.7 µM
Outline: as §1

PAD = conditions: P. falciparum in erythrocytes, SYBR Green DNA, 72 h; series mostly up to 28.7 µM
Outline: as §1

PC15 = conditions: P. falciparum in erythrocytes, SYBR Green DNA, 72 h; series mostly up to 28.7 µM
Outline: as §1

PC26 = conditions: P. falciparum in erythrocytes, SYBR Green DNA, 72 h; series mostly up to 28.7 µM
Outline: as §1

SC27B = conditions: P. falciparum in erythrocytes, SYBR Green DNA, 72 h; series mostly up to 28.7 µM
Outline: as §1

Measured: Potency

CNC(C)[C@@H](O)c1ccc(O)cc1 (stereo not given in full)
inactive: all assays above
